# BioA inh: BioA (M. tuberculosis) enzyme inhibition; purified M. tuberculosis BioA enzyme, plate reader; inhibition, % at 9.99 µM; 0.096% of 360,000 active; in the data active = inhibition above about 40%
# UGM FP inh: Mtb UDP-galactopyranose mutase inhibition | P9WIQ1 | purified UGM, fluorescence polarization probe displacement | inhibition, % at 10 µM | 0.06% of 320,000 active | AID 504406; in the data active = inhibition above about 10%, passing the limit was not always enough
# RecA splice inh: blocks M. tuberculosis RecA intein splicing; P9WHJ3; cell-free RecA intein splicing, fluorescence; inhibition, % (test concentration not listed); 0.75% of 290,000 active; AID 2221; in the data active = inhibition above about 30%;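 also: 0% = vehicle wells and 100% = reference inhibitor control wells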
# Rv3671c inh: inhibitors of M. tuberculosis serine protease Rv3671c | inhibition, % at 5.96 µM | 0.048% of 320,000 active; in the data active = inhibition above about 38%;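 also: extracellular domain of Rv3671c used as enzyme; 0% = enzyme with DMSO and 100% = no enzyme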
# Target sequence (P9WHR9 whole entry, looked up, the tested form may be a part): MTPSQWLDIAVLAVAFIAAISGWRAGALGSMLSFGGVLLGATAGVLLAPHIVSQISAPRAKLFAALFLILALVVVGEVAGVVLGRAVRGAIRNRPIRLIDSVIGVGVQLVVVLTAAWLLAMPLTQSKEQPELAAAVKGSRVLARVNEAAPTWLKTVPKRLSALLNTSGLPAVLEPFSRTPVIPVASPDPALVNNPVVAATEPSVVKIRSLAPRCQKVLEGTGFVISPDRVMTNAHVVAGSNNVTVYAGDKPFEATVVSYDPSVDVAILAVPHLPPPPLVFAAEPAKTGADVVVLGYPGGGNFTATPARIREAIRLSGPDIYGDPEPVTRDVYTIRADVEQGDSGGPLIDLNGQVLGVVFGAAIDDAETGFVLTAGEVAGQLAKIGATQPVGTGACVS
# TcdB GH inh: inhibitors of Clostridioides difficile toxin B glycohydrolase; TcdB glycohydrolase enzymatic assay, plate reader; inhibition, % at 9.99 µM; 0.24% of 350,000 active; AID 652162; in the data active = inhibition above about 10%
# FadD28 FP inh: M. tuberculosis FadD28 bisubstrate binding inhibition | FadD28 bisubstrate probe binding, fluorescence polarization | inhibition, % at 12.5 µM | 0.22% of 360,000 active | AID 588549; in the data active = inhibition above about 8.5%, passing the limit was not always enough
# * = called active by the depositor; · = no result shown; ! = repeats disagree. Sampled rows, rich in hits. Any-hit rate of the full collection: about 0.97%.
SMILES,BioA inh,UGM FP inh,RecA splice inh,Rv3671c inh,TcdB GH inh,FadD28 FP inh
CSC1=NSC2=NC(=O)/C(=C/c3coc4ccc(O)cc4c3=O)C(=N)N12,·,-3,-3,-14,-5,12*
CCOc1cccc(C=NNc2ccc(S(=O)(=O)Nc3ccccc3C(=O)O)cc2[N+](=O)[O-])c1O,3,-4,·,10,0,17*
Cn1c(SCc2nnc(-c3ccccc3)o2)nc2ccccc21,·,-1,4,-5,13*,-1
Cc1cccc(-c2ccc([C@@H]3[C@@H](CO)N4CCCCN(S(=O)(=O)c5cccs5)C[C@@H]34)cc2)c1,-2,·,·,·,-1,·
Cc1nc2sc(C(c3ccco3)N3CCN(c4ccccc4F)CC3)c(O)n2n1 (stereo unspecified),1,-1,·,6,·,-1
CCCNC(=O)N1CC2(CCN(S(=O)(=O)c3cccc(OC)c3)CC2)c2c(n(C)c3cc(OC)ccc23)[C@@H]1CO,·,·,·,·,-1,·
CO[C@H]1CN(C)C(=O)c2ccc(NC(=O)Nc3ccccc3F)cc2OC[C@@H](C)N(C(C)=O)C[C@@H]1C,-1,·,·,·,-2,·
CCOC(=O)C1=C(C)Nc2sc(C(=O)c3ccc(OC)cc3)c(N)c2C1c1ccc(C(=O)OC)cc1 (stereo unspecified),-2,2,-20,-17,1,0
COc1ccc(OC)c(C2NC(=O)NC(C)=C2C(=O)OC2CCCCC2)c1 (stereo unspecified),-1,1,-5,2,1,-4
COc1ccc(S(=O)(=O)N(C)C[C@@H]2OCCCC[C@@H](C)Oc3ccc(NS(=O)(=O)c4ccc(F)cc4)cc3C(=O)N([C@H](C)CO)C[C@H]2C)cc1,-1,·,·,·,0,·
COc1ccc(/C=N/N(Cc2ccccc2)c2ccccc2)cc1O,21,2,1,0,0,12*
CO[C@H]1CN(C)C(=O)c2ccc(NC(=O)C3CC3)cc2OC[C@H](C)N(CC2CCOCC2)C[C@@H]1C,·,·,·,·,1,·
Cc1cc(C(=O)Nc2ncc(C)s2)c2ccccc2n1,·,-5,1,14,10*,-3
CC(=O)Nc1ccccc1NC(=O)C/C(C)=N/NC(=O)c1ccncc1,·,1,-3,-2,-2,0
Cc1cccc(N2CCN(C(=O)c3ccc4c(c3)NC(=O)C(CSCc3ccc(F)cc3)N4)CC2C)c1 (stereo unspecified),·,-3,33*,-21,·,·
CCC(=O)N[C@@H]1C=C[C@H](CC(=O)NCC2CC2)O[C@@H]1CO,·,·,·,·,0,·
C[C@H](CO)N1C[C@H](C)[C@@H](CN(C)C(=O)Cc2cccnc2)Oc2ncc(-c3ccccc3)cc2C1=O,5,·,·,·,0,·
COc1cc2c(cc1O)CC[n+]1cc3c(OC)c(OC)ccc3cc1-2,3,3,0,-1,13*,0
COCC(=O)N1CC2(CCN(Cc3ccc(Cl)cc3)CC2)c2c([nH]c3cc(OC)ccc23)[C@H]1CO,·,·,·,·,2,·
COc1cc2[nH]c3c(N4CCN(c5ccccn5)CC4)ncnc3c2cc1OC,1,-1,-5,-5,·,9.1*
O=C1Nc2ccc(Br)cc2/C1=C/C(=O)c1ccc2c(c1)OCO2,·,1,49*,-1,0,-4
Clc1ccc(-c2nc3ccc(Cl)cn3c2Cc2ccccc2)cc1,-1,·,·,·,13*,-3
C=C(C)CNC(=S)N=Nc1c(O)[nH]c2ccc([N+](=O)[O-])cc12,·,1,33*,14,-2,-1
C[C@@H]1CN([C@@H](C)CO)C(=O)Cc2cc(NS(C)(=O)=O)ccc2O[C@@H]1CN(C)C(=O)NC1CCCCC1,-4,·,·,·,1,·
O=C1/C(=C/C=C/c2ccco2)SC(=S)N1c1ccc(O)cc1,·,-1,16,15,1,18*
SMILES,BioA inh,UGM FP inh,RecA splice inh,Rv3671c inh,TcdB GH inh,FadD28 FP inh
C=CC[C@]1(C(=O)N(C)C)N=C(c2ccc(OCCCO)cc2)O[C@H]1c1ccccc1,-1,·,·,·,0,·
COc1ccc(C=NNc2ccc(S(=O)(=O)Nc3ccccc3C(=O)O)cc2[N+](=O)[O-])c(OC)c1,17,3,·,27,1,32*
Cc1cc(O)ccc1C1(c2ccc(O)cc2C)OC(=O)c2ccccc21,10,1,16,-10,·,-7
CCOc1cc(Br)cc(C(c2c(C(=O)O)[nH]c3ccccc23)c2c(C(=O)O)[nH]c3ccccc23)c1O,3,3,10,6,0,33*
O=C(COc1ncnc2ccccc12)NCCc1ccc(F)cc1,·,-1,1,-3,13*,-4
Nc1ccc2nc(N3CCOCC3)sc2c1,·,0,80*,-1,-1,-1
O=C1CSC(=Nc2ccc(O)cc2)N1,0,1,1,-2,15*,·
Cc1cc(F)ccc1S(=O)(=O)N(C(=O)c1ccncc1)c1ccc(OC(=O)c2ccncc2)cc1,1,0,31*,1,0,-3
C=CCOc1c(/C=N\NC(N)=O)cccc1OC,-2,0,4,1,0,-1
C[C@@H]1CCCCO[C@@H](CN(C)Cc2ccc(C(=O)Nc3ccccc3N)cc2)[C@@H](C)CN([C@H](C)CO)C(=O)c2cc(NC(=O)Cc3ccccc3)ccc2O1,·,·,·,·,1,·
CC(=O)NC(Cc1ccccc1)C(=O)OCC(=O)c1ccc(Br)cc1 (stereo unspecified),-5,0,4,-5,·,-1
CC(C)CC(NC(=O)CCl)c1ccccc1 (stereo unspecified),-1,2,44*,3,·,0
Cc1nc2nc(SCC(=O)NCCN3CCOCC3)nn2c(C)c1Cc1ccccc1,·,3,5,0,·,-3
Cc1cc2nc3c(=O)[nH]c(=S)[nH]c3nc2cc1NC(=O)C(F)(F)F,-15,19*,-73,21,-1,1
O=C(Oc1cccc(-n2cnnn2)c1)c1ccco1,·,-1,43*,10,·,0
CC(C)(C)NC(=O)CSc1ncnc2c1nnn2Cc1ccccc1Cl,3,1,61*,5,·,-4
CC1CCC(C)(NS(=O)(=O)OCC(Cl)(Cl)Cl)CC1 (stereo unspecified),1,2,7,-14,2,-1
Cc1ccn2c(Cc3ccccc3)c(-c3ccc(F)cc3)nc2c1,-1,·,·,·,10*,-3
CCCc1cc(-c2n[nH]c(C(=O)OCC)c2-c2cscn2)c(O)cc1O,4,5,·,2,22*,-3
C[C@@H]1CN([C@H](C)CO)C(=O)c2cc(NC(=O)NC3CCCCC3)ccc2O[C@@H](C)CCCCO[C@@H]1CN(C)S(=O)(=O)c1cn(C)cn1,-1,·,·,·,0,·
COc1ccccc1NC(=O)c1sc2nc(Cc3ccccc3)cc(C(F)(F)F)c2c1N,·,30*,-110,-2,1,1
O=C(Cn1cnc2c(nnn2-c2ccc(F)cc2)c1=O)NCC1CCCO1 (stereo unspecified),2,0,1,-5,2,-3
Cc1cccc(C(=O)NNC(=O)c2ccc(NS(=O)(=O)c3cccs3)cc2)c1C,0,1,·,-6,1,13*

# High-throughput results from PubChem BioAssay.
